In PubChem BioAssay AID1259341 (Broad Institute, 2017) one finds activity change, negative = inhibition data, which are given here for 35 compounds.

Molecules are shown by their SMILES. Activity calls are given as the source filed them.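 Rule for the calls: active = activity change under -35% in any replicate well, with more than 20 beads read in that well; inactive = the rest.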

Caspase recruitment domain-containing protein 9 (Homo sapiens) + E3 ubiquitin-protein ligase TRIM62 (Homo sapiens), sequence (Q9BVG3 whole entry, looked up, the tested form may be a part): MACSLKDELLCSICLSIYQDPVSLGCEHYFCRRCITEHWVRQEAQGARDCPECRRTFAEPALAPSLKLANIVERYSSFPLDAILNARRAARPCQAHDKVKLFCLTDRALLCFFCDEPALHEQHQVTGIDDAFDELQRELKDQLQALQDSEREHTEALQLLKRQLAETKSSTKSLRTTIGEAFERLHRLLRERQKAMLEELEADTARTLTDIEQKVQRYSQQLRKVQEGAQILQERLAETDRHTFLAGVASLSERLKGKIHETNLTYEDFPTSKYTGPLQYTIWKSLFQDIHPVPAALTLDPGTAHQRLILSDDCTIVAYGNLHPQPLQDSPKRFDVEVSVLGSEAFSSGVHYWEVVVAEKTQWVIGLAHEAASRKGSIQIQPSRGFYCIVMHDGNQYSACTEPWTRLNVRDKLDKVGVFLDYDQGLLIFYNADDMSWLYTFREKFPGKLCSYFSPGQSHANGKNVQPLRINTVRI
Caspase recruitment domain-containing protein 9 (Homo sapiens) + E3 ubiquitin-protein ligase TRIM62 (Homo sapiens), sequence (Q9H257 whole entry, looked up, the tested form may be a part): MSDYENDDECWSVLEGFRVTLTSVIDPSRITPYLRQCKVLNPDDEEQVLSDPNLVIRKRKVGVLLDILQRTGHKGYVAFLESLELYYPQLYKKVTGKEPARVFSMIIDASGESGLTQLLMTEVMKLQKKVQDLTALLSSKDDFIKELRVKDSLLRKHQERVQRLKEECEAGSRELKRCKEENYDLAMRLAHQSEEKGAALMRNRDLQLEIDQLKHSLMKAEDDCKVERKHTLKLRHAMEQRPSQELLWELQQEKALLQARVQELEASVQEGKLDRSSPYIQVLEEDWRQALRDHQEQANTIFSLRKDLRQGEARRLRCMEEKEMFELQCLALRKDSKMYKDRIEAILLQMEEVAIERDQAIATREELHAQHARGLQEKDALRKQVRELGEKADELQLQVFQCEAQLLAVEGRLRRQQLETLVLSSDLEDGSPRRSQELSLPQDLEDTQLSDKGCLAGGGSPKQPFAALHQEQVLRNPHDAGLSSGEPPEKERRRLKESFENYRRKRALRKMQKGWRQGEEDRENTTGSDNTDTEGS

The assay has as its target Caspase recruitment domain-containing protein 9 (Homo sapiens) + E3 ubiquitin-protein ligase TRIM62 (Homo sapiens) (UniProt Q9H257+Q9BVG3). As to the kind of experiment: CARD9/TRIM62 protein interaction inhibitors – cell lysate, HEK293FT lysates, Luminex bead ELISA, primary screen (AID 1259341).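 Note: PE anti-Flag signal of Flag-CARD9 captured by myc-TRIM62 beads.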 The note with it: PE fluorescence, active compounds read low, concentration not given here.
As for `O=C(NCCCN1CCOCC1)c1cc(-c2ccco2)nc2ccccc12`, the activity change, negative = inhibition is -23.9% (inactive).
In the case of `Nc1ccc2ncccc2c1N`, the activity change, negative = inhibition was 1.19% (inactive).
Turning to `O=C1CC(c2ccco2)Cc2nc(N3CCc4ccccc4C3)ncc21` (stereo not given), the activity change, negative = inhibition was -4.59% (inactive).
As for `Cc1ccc(S(=O)(=O)Nc2ccc3c(c2)C(=O)N([C@H](C)CO)C[C@H](C)[C@@H](CN(C)C(=O)C2CCCCC2)OCCCC[C@H](C)O3)cc1`, the figure is 6.06% (inactive); as for `Nc1cc2c(cc1-n1cccc1)OCCO2`, 4.12% (inactive).
As for `O=C(COC(=O)c1ccccc1Oc1ccccc1)NCc1ccco1`, the figure is 3.86% (inactive); as for `CCOC(=O)/C=C/S(=O)(=O)c1ccc(NC(C)=O)cc1`, -8.13% (inactive).
As for `NC(=O)C1(N2CCCCC2)CCN(c2ncc(NC(=O)c3cccc(Cl)c3)cc2C(=O)O)CC1`, the figure is -53.8% (active).
As for `O=C(COC(=O)c1cc(-c2ccco2)nc2ccccc12)NCc1ccc2c(c1)OCO2`, the activity change, negative = inhibition is 3.18% (inactive).
As for `Cc1cccc(NC(=O)Cc2coc3ccc4ccccc4c23)n1`, the figure is -0.738% (inactive); as for `CCc1ccc(Nc2nc(C(=O)NCc3ccc(N(C)C)cc3)nc3ccccc23)cc1`, -21% (inactive); as for `COc1cc(N)c(Cc2nccc3cc(OC)c(OC)cc23)cc1OC`, 1.93% (inactive).
With `O=C(Nc1ccc2oc(-c3ccncc3)nc2c1)c1ccc2c(c1)OCCO2`, the activity change, negative = inhibition is -1.89% (inactive).
Consider `NC(=O)C1(N2CCCCC2)CCN(c2ncc(NC(=O)c3ccc(F)cc3)cc2C(=O)O)CC1`, for which the activity change, negative = inhibition is -19.3% (inactive).
For `O=C(NCc1ccco1)C1CCCN(S(=O)(=O)c2cccc3nonc23)C1` (stereo not given) the value was 0.63% (inactive).
As for `O=C(O)C(c1ccccc1)C(c1ccccc1)c1ccccc1` (stereo not given), the figure is 6.86% (inactive).
`CCc1cc2c(=O)n(Cc3ccco3)c(SC)nc2s1`: the activity change, negative = inhibition is 1.18% (inactive).
As for `CS(=O)(=O)N1CCN(c2ccc([N+](=O)[O-])c(SCc3ccco3)c2)CC1`, the figure is -5.97% (inactive).
For `C(=N\n1cnnc1SCc1ccccc1)/c1ccco1` the value was 4.53% (inactive).
As for `O=C(Cn1cncc1-c1ccc([N+](=O)[O-])cc1)Nc1ccccc1F`, the figure is 4.4% (inactive); as for `O=S(=O)(c1ccccc1)N1CC2CN(Cc3ccc(O)cc3)C2C1` (stereo not given), -21% (inactive).
For `O=C(O)COCC(=O)NCc1ccco1`, the activity change, negative = inhibition is 1.03% (inactive).
Turning to `CCOC(=O)c1[nH]c(Cc2[nH]c(C(=O)OCC)c(C)c2C)c(C)c1C`, the activity change, negative = inhibition was -0.0423% (inactive).
As for `Cc1ccc(Nc2nc(C(=O)Nc3ccc(Br)cc3)nc3ccccc23)cc1`, the figure is 4.69% (inactive); as for `O=S(=O)(Nc1nccs1)c1ccc(-n2cccc2)cc1`, 3.9% (inactive).
As for `O=C(O)c1cc(-c2ccc(-c3ccc(F)cc3)o2)nc2ccccc12`, the figure is -7.53% (inactive).
As for `O=C1c2cccnc2C(=O)N1Cc1ccc(S(=O)(=O)NCc2ccco2)cc1`, the figure is 29.2% (inactive); as for `O=C(CCCN1C(=O)NC2(CCCC2)C1=O)Nc1ccc(F)cc1`, 23.8% (inactive).
Turning to `O=[N+]([O-])c1ccc2nn(Cc3ccccc3)cc2c1`, the activity change, negative = inhibition was 16.2% (inactive).
As for `O=C(CCn1cncn1)N1CCC(n2cc(-c3ccccn3)nn2)CC1`, the activity change, negative = inhibition was 3.29% (inactive).
`Cc1c(/C=C/c2nc3ccccc3c(=O)n2-c2ccccn2)c2ccccc2n1C`: the activity change, negative = inhibition is -1.2% (inactive).
For `CC1=CCC(C(=O)O)C(C(=O)NC2CCCCC2)C1` (stereo not given) the value was -6.81% (inactive).
As for `O=C(O)C1Oc2cc3ccccc3cc2O1`, the figure is -13.6% (inactive).
On to `O=C(CC1Nc2ccccc2OC1=O)Nc1ccc(Cl)cc1` (stereo not given), for which the activity change, negative = inhibition was 13.8% (inactive).
For `CCCN1CCCn2nc(CNC(=O)[C@@H](N)Cc3ccc(O)cc3)cc2C1` the value was -26.6% (inactive).
